The target in test [1] is Death-associated protein kinase 1 (Homo sapiens) (UniProt P53355). As to conditions: at 10 µM.
The target in test [2] is Death-associated protein kinase 2 (Homo sapiens) (UniProt Q9UIK4). As to conditions: at 1 µM.
For test [3] the target is unchanged. To be noted: at 10 µM.
The target in test [4] is T1, Serine/threonine-protein kinase DCLK2 (Homo sapiens) (UniProt Q8N568).
T1 sequence (whole entry): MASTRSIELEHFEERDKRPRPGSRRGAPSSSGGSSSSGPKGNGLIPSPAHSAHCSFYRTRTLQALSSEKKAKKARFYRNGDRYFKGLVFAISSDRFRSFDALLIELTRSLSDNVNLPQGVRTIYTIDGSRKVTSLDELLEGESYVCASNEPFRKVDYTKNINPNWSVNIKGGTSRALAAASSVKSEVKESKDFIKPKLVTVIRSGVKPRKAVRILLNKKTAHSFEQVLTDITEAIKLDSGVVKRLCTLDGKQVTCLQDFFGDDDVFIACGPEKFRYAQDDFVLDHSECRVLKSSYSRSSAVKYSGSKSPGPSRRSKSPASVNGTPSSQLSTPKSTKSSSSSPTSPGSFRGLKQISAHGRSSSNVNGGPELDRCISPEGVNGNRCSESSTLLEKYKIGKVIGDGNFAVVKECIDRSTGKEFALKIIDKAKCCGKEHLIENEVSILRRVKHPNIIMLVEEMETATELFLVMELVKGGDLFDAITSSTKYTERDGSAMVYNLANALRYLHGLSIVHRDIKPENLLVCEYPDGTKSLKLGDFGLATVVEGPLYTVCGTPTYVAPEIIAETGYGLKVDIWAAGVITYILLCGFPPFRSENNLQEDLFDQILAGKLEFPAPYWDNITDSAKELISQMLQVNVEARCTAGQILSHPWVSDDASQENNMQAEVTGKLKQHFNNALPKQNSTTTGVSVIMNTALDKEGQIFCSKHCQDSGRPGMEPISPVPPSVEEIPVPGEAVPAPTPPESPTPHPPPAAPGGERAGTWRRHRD
To be noted: at 1 µM.

Test [5] deals with T1, Serine/threonine-protein kinase DCLK2 (Homo sapiens). To be noted: at 10 µM.
Test [6] addresses T2, Discoidin domain-containing receptor 2 (Homo sapiens) (UniProt Q16832).
T2 sequence (whole entry): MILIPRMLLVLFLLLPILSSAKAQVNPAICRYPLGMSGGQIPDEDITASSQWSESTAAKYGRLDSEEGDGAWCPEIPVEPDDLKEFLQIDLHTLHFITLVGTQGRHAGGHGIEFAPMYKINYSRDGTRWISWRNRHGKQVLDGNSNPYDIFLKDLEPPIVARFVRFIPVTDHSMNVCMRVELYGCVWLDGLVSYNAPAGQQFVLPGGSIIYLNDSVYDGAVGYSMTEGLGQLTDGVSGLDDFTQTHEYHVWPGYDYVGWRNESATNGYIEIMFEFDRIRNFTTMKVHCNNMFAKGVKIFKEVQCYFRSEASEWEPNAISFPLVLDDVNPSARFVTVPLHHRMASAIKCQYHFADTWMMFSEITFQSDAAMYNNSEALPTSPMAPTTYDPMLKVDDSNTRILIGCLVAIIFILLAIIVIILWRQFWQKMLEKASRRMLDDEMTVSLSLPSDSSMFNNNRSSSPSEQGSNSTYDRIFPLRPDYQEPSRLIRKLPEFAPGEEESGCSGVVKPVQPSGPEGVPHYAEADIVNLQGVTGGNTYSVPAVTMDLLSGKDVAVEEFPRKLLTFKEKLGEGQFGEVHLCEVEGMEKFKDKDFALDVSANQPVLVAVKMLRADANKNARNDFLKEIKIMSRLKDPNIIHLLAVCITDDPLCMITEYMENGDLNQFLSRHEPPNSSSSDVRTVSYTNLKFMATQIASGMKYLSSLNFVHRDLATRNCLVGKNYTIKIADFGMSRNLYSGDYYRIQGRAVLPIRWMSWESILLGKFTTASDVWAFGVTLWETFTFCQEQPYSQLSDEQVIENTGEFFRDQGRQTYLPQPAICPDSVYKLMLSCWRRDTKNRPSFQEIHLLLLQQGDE
As to conditions: at 1 µM.

In test [7] the target is T2, Discoidin domain-containing receptor 2 (Homo sapiens). As to conditions: at 10 µM.
In test [8] the target is T3, Myotonin-protein kinase (Homo sapiens) (UniProt Q09013).
T3 sequence (whole entry): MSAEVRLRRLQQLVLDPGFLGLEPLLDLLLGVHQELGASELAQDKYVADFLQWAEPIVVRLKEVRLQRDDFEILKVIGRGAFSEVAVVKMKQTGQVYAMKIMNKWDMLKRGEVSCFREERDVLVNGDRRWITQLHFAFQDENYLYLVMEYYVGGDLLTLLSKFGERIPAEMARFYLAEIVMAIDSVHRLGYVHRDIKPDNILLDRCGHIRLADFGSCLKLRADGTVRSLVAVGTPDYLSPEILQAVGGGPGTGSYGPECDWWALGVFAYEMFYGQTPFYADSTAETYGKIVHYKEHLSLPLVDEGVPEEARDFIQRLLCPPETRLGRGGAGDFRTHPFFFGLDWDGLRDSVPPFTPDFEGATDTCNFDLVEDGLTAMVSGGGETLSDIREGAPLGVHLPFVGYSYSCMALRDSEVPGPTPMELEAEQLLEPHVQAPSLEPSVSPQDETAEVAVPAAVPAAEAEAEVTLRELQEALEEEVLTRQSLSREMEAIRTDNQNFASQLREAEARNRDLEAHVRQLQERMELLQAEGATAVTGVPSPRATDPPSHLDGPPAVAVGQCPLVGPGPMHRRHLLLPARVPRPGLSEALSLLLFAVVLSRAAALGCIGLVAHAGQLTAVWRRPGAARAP
As to conditions: at 1 µM.

Test [9] concerns the target T3, Myotonin-protein kinase (Homo sapiens). As to conditions: at 10 µM.
The target in test [10] is T4, Serine/threonine-protein kinase 17A (Homo sapiens) (UniProt Q9UEE5).
T4 sequence (whole entry): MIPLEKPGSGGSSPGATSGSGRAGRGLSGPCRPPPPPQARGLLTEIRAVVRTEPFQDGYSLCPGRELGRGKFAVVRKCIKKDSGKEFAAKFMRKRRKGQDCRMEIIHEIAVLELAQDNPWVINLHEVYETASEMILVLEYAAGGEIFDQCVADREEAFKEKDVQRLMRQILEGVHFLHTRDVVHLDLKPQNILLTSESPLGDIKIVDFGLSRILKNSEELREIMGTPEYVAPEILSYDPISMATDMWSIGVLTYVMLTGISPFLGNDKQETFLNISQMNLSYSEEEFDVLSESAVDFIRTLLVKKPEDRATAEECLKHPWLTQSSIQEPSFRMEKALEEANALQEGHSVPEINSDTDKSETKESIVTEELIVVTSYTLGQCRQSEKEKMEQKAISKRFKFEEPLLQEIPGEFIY
To be noted: at 1 µM.

Test [11] deals with T4, Serine/threonine-protein kinase 17A (Homo sapiens). As to conditions: at 10 µM.
For test [12], the target named is T5, Dual specificity tyrosine-phosphorylation-regulated kinase 2 (Homo sapiens) (UniProt Q92630).
T5 sequence (whole entry): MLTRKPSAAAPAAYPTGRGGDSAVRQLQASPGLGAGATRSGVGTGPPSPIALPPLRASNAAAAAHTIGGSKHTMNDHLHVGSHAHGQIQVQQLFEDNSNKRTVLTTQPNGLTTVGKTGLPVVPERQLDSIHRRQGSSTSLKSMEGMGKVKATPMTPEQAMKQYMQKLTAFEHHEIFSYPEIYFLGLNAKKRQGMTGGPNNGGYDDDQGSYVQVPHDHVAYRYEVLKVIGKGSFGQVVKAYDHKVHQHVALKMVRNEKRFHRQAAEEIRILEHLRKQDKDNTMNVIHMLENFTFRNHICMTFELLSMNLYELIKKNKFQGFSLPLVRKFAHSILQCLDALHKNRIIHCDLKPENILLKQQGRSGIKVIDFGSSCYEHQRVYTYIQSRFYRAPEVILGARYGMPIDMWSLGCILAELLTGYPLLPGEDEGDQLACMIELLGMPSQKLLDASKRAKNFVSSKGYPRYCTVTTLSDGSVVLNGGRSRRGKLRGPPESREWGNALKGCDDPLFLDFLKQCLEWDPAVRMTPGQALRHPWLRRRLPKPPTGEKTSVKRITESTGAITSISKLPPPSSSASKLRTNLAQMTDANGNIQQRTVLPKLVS
As to conditions: at 1 µM.

Test [13] deals with T5, Dual specificity tyrosine-phosphorylation-regulated kinase 2 (Homo sapiens). To be noted: at 10 µM.
The target in test [14] is T6, Ephrin type-A receptor 1 (Homo sapiens) (UniProt P21709).
T6 sequence (whole entry): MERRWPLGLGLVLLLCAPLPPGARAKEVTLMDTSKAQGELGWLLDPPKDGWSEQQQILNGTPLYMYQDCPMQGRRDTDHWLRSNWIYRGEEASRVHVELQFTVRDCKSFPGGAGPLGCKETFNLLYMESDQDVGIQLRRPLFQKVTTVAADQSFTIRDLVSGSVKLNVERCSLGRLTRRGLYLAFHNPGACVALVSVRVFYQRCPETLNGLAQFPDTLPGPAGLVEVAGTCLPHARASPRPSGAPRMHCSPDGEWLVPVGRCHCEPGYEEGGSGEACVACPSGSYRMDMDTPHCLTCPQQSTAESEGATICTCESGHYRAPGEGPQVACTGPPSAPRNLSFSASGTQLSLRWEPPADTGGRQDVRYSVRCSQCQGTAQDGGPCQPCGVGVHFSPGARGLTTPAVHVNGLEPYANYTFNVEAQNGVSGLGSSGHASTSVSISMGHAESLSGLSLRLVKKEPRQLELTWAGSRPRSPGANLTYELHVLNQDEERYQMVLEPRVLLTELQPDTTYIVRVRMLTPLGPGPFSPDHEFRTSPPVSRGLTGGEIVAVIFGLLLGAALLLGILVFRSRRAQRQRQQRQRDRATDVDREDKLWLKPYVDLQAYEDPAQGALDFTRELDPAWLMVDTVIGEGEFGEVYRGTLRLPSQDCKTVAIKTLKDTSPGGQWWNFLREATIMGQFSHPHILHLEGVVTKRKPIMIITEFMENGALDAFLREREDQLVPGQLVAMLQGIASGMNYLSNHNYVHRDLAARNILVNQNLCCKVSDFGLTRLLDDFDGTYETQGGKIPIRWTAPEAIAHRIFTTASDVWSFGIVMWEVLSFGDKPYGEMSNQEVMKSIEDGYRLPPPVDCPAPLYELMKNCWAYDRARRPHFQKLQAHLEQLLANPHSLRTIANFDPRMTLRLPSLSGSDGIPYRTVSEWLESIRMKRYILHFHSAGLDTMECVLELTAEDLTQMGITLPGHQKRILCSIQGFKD
To be noted: at 1 µM.

Test [15] concerns the target T6, Ephrin type-A receptor 1 (Homo sapiens). As to conditions: at 10 µM.
In test [16] the target is Ephrin type-A receptor 2 (Homo sapiens) (UniProt P29317). To be noted: at 1 µM.
Chain of Ephrin type-A receptor 2 (Homo sapiens) (P29317 whole entry): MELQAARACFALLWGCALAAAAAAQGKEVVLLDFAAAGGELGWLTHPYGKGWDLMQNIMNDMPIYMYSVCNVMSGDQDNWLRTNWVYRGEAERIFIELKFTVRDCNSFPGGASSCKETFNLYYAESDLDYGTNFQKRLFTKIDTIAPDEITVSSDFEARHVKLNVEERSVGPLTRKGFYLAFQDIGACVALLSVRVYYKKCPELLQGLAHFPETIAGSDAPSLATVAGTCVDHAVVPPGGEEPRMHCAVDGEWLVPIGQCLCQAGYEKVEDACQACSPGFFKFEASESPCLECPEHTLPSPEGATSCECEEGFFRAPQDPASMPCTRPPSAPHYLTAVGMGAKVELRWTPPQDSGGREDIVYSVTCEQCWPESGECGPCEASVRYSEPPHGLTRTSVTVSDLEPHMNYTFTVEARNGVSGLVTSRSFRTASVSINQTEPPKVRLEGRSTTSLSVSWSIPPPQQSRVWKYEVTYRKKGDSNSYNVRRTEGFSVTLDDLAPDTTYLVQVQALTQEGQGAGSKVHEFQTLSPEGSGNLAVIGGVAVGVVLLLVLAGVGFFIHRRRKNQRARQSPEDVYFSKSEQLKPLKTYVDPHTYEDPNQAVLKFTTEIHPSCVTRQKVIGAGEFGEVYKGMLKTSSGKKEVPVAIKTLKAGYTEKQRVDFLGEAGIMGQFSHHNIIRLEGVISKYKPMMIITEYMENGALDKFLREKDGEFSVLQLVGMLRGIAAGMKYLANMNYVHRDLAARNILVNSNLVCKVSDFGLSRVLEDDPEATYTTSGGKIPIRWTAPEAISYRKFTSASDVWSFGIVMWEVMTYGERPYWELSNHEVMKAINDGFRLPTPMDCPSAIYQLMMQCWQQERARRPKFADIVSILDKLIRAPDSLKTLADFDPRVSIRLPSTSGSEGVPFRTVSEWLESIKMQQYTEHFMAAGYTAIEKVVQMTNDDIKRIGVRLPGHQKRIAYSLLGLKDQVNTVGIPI
For test [17] the target is unchanged. To be noted: at 10 µM.
For test [18], the target named is T7, Ephrin type-A receptor 3 (Homo sapiens) (UniProt P29320).
T7 sequence (whole entry): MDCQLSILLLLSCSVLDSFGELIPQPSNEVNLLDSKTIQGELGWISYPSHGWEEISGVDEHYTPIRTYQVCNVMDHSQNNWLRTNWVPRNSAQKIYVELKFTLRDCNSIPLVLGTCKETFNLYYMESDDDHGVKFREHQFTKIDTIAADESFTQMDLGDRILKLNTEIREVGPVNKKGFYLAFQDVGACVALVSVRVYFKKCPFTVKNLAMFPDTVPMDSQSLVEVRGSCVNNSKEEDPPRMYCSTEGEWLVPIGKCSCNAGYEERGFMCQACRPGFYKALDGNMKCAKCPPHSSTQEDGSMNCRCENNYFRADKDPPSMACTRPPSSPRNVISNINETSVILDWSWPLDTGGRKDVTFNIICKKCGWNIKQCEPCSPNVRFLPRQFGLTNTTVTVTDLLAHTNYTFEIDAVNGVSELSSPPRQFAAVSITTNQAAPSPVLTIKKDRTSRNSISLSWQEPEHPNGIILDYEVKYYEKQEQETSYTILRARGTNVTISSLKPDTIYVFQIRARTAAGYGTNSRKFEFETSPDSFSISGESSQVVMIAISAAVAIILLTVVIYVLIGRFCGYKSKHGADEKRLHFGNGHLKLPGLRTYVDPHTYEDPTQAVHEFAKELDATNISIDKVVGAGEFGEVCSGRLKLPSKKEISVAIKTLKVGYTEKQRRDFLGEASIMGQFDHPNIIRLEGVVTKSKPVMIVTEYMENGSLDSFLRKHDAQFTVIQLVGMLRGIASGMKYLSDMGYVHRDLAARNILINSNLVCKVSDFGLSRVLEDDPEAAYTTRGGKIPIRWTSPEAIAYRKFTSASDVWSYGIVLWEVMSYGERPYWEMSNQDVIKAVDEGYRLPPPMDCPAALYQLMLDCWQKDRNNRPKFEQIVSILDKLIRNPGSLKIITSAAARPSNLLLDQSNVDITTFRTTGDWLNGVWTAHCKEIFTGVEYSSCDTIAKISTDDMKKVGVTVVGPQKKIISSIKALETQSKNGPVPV
As to conditions: at 1 µM.

Structures are written as SMILES.

Chain of Death-associated protein kinase 2 (Homo sapiens) (Q9UIK4 whole entry, looked up): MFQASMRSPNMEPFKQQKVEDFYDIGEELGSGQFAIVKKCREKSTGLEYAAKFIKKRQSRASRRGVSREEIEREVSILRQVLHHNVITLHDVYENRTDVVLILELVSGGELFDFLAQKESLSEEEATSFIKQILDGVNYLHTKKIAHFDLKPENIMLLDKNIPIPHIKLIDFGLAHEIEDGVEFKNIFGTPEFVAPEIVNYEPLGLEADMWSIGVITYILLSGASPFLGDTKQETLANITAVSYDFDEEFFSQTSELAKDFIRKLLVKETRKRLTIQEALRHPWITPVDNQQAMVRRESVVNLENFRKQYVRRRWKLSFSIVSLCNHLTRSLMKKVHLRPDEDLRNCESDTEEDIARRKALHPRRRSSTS
Chain of Death-associated protein kinase 1 (Homo sapiens) (P53355 whole entry, looked up): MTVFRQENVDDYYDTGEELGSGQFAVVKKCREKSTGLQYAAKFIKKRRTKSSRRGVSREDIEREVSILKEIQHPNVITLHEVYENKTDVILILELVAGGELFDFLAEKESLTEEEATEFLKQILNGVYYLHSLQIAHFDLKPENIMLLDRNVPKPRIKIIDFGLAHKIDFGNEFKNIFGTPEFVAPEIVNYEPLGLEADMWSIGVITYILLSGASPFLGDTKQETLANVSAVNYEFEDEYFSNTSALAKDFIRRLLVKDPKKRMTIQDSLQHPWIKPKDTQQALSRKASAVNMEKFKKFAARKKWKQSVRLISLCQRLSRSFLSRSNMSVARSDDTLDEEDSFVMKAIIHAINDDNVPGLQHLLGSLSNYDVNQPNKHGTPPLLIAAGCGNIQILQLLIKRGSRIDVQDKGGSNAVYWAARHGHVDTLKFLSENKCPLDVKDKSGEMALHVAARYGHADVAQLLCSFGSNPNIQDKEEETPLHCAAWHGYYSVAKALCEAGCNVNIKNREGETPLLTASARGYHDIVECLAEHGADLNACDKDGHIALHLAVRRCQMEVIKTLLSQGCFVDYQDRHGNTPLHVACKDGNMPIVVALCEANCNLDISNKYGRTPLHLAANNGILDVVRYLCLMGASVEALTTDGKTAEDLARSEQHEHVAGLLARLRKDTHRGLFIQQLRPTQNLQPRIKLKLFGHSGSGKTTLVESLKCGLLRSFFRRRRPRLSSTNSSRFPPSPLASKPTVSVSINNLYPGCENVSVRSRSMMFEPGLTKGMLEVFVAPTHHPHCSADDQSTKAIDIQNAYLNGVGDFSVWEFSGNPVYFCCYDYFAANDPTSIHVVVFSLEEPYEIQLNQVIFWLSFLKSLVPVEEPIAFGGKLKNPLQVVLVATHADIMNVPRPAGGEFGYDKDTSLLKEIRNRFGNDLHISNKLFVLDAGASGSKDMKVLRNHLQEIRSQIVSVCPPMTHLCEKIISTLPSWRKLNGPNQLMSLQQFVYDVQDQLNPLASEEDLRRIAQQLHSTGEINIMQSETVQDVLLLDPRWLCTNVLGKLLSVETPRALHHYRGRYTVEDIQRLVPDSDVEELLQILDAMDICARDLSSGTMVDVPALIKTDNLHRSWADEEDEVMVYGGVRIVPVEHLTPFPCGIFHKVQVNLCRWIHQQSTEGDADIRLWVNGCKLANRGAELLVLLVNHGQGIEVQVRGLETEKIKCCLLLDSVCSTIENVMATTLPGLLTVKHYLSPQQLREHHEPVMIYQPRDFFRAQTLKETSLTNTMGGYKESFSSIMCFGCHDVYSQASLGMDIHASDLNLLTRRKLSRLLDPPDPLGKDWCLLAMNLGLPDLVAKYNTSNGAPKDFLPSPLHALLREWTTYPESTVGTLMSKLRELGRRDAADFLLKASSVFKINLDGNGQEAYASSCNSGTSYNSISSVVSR

For `Cc1ccc(NC2=CC(=O)c3sc(C)nc3C2=O)cc1`, the residual activity in [1] was determined as 89%; in test [2] it was 99%; in [3], 94%; in test [4], 118%; in [5], 93%; in [6], 94%. For the same compound, the residual activity in test [7] was found to be 101%; in [8], 121%; in test [9], 91%; in test [10] it was 109%; in test [11], 81%; in [12], 85%. Also, the residual activity in test [13] stood at 100%; in test [14], 95%; in test [15], 91%; in test [16], 95%; in test [17] it was 102%; in test [18], 92%.
Consider `CCC(=O)Nc1ccc2ncnc(Nc3cccc(Br)c3)c2c1`, for which the residual activity worked out at 93% in test [1]; 98% in test [2]; 107% in test [3]; 79% in test [4]; 100% in test [5]; 92% in test [6]. For the same compound, the residual activity amounted to 82% in test [7]; 112% in test [8]; 118% in test [9]; 95% in [10]; 77% in [11]; 99% in test [12]. The residual activity amounted to 82% in [13]; 71% in test [14]; 89% in test [15]; 105% in test [16]; 90% in test [17]; 105% in test [18].

By residual activity is commonly meant the signal under treatment as a percentage of the control signal.
